PubChem BioAssay (EPA / NIEHS)
Results filed as inconclusive are left out. Active and inactive are the calls of the source. The calls were made as follows: active = hit-call score of the fitted dose curve at least 0.9, where 1 is the maximum; inconclusive = response in the unintended direction; inactive = score below 0.9.

Each compound was assayed on xenobiotic metabolism (CYP1A2), CYP1A2 (gene 1544) (assay: CLD_CYP1A2_6hr: CellzDirect (CLD) Gene Expression Assay for xenobiotic metabolism (CYP1A2) at 6 hours (AID 2283663);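 as to AC50: potency is for induction meaning a rise in mRNA above DMSO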).
Method: CLD_6hr is a cell-based, multiplexed-readout assay that uses hepatocyte, a human liver primary cell, with measurements taken at 6 hours after chemical dosing in a 96-well plate.CLD_CYP1A2_6hr is one of 16 assay component(s) measured or calculated from the CLD_6hr assay. It is designed to make measurements of mRNA induction, a form of inducible reporter, as detected with chemiluminescence signals by Quantitative Nuclease Protection Assay (qNPA) technology.Data from the assay component CLD_CYP1A2_6hr was analyzed at the endpoint, CLD_CYP1A2_6hr, in the positive analysis fitting direction relative to DMSO as the negative control and baseline of activity. Using a type of inducible reporter, gain-of-signal activity can be used to understand changes in the reporter gene as they relate to the gene CYP1A2. Furthermore, this assay endpoint can be referred to as a primary readout. To generalize the intended target to other relatable targets, this assay endpoint is annotated to the cyp intended target family, where subfamily is xenobiotic metabolism.
Human hepatocyte cultures were treated daily for two consecutive days with fresh dosing solutions containing appropriate concentrations of the 320 ToxCast chemicals (chemical identities were blinded to CellzDirect and other ToxCast collaborators), vehicle control (0.2% DMSO), and positive control inducers as summarized in Table 1. Due to the large number of treatment groups and chemicals examined, the ToxCast chemicals were divided into two groups (spanning two independent cultures of hepatocytes from separate donor preparations (Hu778: ToxCast plates 1 and 2; Hu776: ToxCast plates 3 and 4). Each preparation of human hepatocyte cultures was treated with respective vehicle control, medium only control, set of six positive controls/reference chemicals for the five hepatic receptor pathways, and a subset of eight of the ToxCast chemicals (indoxacarb, pyrithiobac-sodium, norflurazon, cyhalofop-butyl, methomyl, thiram, acetochlor, and propiconazole). These replicate data, coupled with internal replicates designed within the blinded ToxCast chemical library, provided additional data to evaluate interindividual differences between hepatocyte preparations and their potential impact on chemical profiles.Cell morphology and integrity were evaluated using phase-contrast microscopy as an indicator of hepatocyte cell health (Tyson & Green, 1987). Cultures for each treatment group (i.e., media, vehicle [0.2% DMSO], positive control inducers [multiple concentrations], and the ToxCast chemicals [multiple concentrations]) were observed and cell morphology was assessed relative to vehicle control cultures at each harvest time point (0, 6, 24, or 48 h). […] Images were evaluated at the conclusion of the study to assess changes in cell integrity and account for the effects of chemical exposure on uncharacteristic changes in concentration-dependent gene expression profiles. The results from these determinations of apparent cytotoxicity were annotated (yes/no) alongside the corresponding qNPA data for reference.At the conclusion of each treatment period, hepatocyte cultures (96-well) were washed with 1 volume of HBSS, lysed by addition of 25 ul ArrayPlate lysis buffer (HTG, Tucson, AZ), and 70 ul/well of Denaturation Oil, denatured by incubation at 95C for 10 min, and frozen at approximately -70C until analysis by nuclease protection assay (qNPA) (Roberts et al., 2007). For qNPA analysis, cell lysates were thawed at 50C for approximately 30 min, qNPA probes were added, and samples were incubated at 95C for 10 min to begin the detection process by denaturing the target RNA, dissociating the duplexes and secondary structure hybridization. At the conclusion of the hybridization period, S1 nuclease reagent was added to each sample to digest all nonprotected nucleotides at 50C for 60-90 min. […]

Row | SMILES | AC50 | outcome
1 | CC(C)C1(C)N=C(c2ncccc2C(=O)O)NC1=O (stereo not given) | 1.89 µM (active) | 
2 | CCCCC(C#N)(Cn1cncn1)c1ccc(Cl)cc1 (stereo not given) |  | inactive
3 | CNC(=O)N(C)c1nnc(C(C)(C)C)s1 |  | inactive
4 | O=C(O)c1c(Cl)ccc2cc(Cl)cnc12 |  | inactive
5 | CCNP(=S)(OC)O/C(C)=C/C(=O)OC(C)C (stereo not given) | 3.56 µM (active) | 
6 | CCC(C)n1c(=O)[nH]c(C)c(Br)c1=O (stereo not given) | 9.68 µM (active) | 
7 | O=c1n(Cl)c(=O)n(Cl)c(=O)n1Cl | 20 µM (active) | 
8 | COC(=O)N(C(=O)N1CO[C@@]2(C(=O)OC)Cc3cc(Cl)ccc3C2=N1)c1ccc(OC(F)(F)F)cc1 | 0.449 µM (active) | 
9 | CC(C)(C)C(=O)C(Oc1ccc(Cl)cc1)n1cncn1 (stereo not given) | 12.4 µM (active) | 
10 | Clc1cccc(C(Cl)(Cl)Cl)n1 |  | inactive
11 | CC(C)Nc1nc(Cl)nc(NC(C)C)n1 | 0.163 µM (active) | 
12 | Cn1c(-c2ccccc2)cc(-c2ccccc2)[n+]1C |  | inactive
13 | CCOC(=O)C(C)OC(=O)c1cc(Oc2ccc(C(F)(F)F)cc2Cl)ccc1[N+](=O)[O-] (stereo not given) | 4.81 µM (active) | 
14 | CSC(=O)c1c(C(F)F)nc(C(F)(F)F)c(C(=O)SC)c1CC(C)C |  | inactive
15 | COC(=O)c1c(C(F)F)nc(C(F)(F)F)c(C2=NCCS2)c1CC(C)C | 0.665 µM (active) | 
16 | CCNC(=O)NC(=O)C(C#N)=NOC |  | inactive
17 | C=CCOC(=O)C(C)(C)OC(=O)c1cc(-n2c(=O)cc(C(F)(F)F)n(C)c2=O)ccc1Cl |  | inactive
18 | CCOc1nc(F)cc2nc(S(=O)(=O)Nc3c(Cl)cccc3Cl)nn12 |  | inactive
19 | O=P(O)(O)CCCl |  | inactive
20 | Clc1nc(Cl)nc(Nc2ccccc2Cl)n1 |  | inactive

Row | SMILES | AC50 | outcome
21 | Cc1cnc(C2=NC(C)(C(C)C)C(=O)N2)c(C(=O)O)c1 (stereo not given) |  | inactive
22 | CC(C)N1C(=O)c2ccccc2NS1(=O)=O |  | inactive
23 | CCOc1nc(C(Cl)(Cl)Cl)ns1 |  | inactive
24 | COP(=O)(OC)O/C(C)=C/C(=O)N(C)C |  | inactive
25 | COCC(=O)N(c1c(C)cccc1C)C(C)C(=O)OC (stereo not given) |  | inactive
26 | COc1cc(OC)nc(NC(=O)NS(=O)(=O)c2ncccc2OCC(F)(F)F)n1 |  | inactive
27 | COCC(C)N(C(=O)CCl)c1c(C)csc1C (stereo not given) |  | inactive
28 | CC(C)N1C(=O)N(c2ccccc2)CSC1=NC(C)(C)C |  | inactive
29 | CCN(CC)c1nc(C)cc(OP(=S)(OC)OC)n1 | 5.69 µM (active) | 
30 | CC1(C)CON(Cc2ccccc2Cl)C1=O |  | inactive
31 | CS(=O)(=O)c1ccc(C(=O)C2C(=O)CCCC2=O)c([N+](=O)[O-])c1 |  | inactive
32 | COP(=S)(OC)SCn1nnc2ccccc2c1=O | 5.35 µM (active) | 
33 | CC(C)NC(=O)N1CC(=O)N(c2cc(Cl)cc(Cl)c2)C1=O | 20 µM (active) | 
34 | OC(c1ccc(Cl)cc1)(c1ccc(Cl)cc1)C(Cl)(Cl)Cl |  | inactive
35 | CCOc1cc(C(C)(C)C)ccc1C1COC(c2c(F)cccc2F)=N1 (stereo not given) |  | inactive
36 | CC1(C)C(C(=O)OC(C#N)c2cccc(Oc3ccccc3)c2)C1(C)C (stereo not given) |  | inactive
37 | CCOP(=S)(OCC)Oc1nc(Cl)n(C(C)C)n1 | 2.78 µM (active) | 
38 | CCCCOCN(C(=O)CCl)c1c(CC)cccc1CC |  | inactive
39 | COc1ccc(-c2ccccc2)cc1NNC(=O)OC(C)C | 0.798 µM (active) | 
40 | O=C(Nc1ccccc1-c1ccc(Cl)cc1)c1cccnc1Cl | 2.34 µM (active) | 
